A selection: hits, their analogues and other compounds. The true share with any hit is near 1.1%.
HTR5A inv ag: HTR5A inverse agonism, opioid heterodimer counter-screen; P47898; HTR5A cell line, luminescence; inhibition, % at 9.3 µM; 340,000 tested, 0.083% active; in the data active = inhibition mostly above about 23%, no sharp cut-off; inactive = mostly below about 18%;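 also: 0% = cells with DMSO and 100% = no-cell wells with DMSO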
Target sequence (P47898 whole entry, looked up): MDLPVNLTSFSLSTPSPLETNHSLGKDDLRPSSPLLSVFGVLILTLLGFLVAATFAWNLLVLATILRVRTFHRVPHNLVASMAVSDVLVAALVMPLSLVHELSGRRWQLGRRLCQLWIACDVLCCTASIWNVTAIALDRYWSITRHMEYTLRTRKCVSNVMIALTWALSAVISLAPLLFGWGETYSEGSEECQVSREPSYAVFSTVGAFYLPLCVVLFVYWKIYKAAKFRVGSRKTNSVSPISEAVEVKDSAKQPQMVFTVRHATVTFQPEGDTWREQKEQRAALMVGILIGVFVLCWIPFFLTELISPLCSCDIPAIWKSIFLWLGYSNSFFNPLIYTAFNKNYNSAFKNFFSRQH
MOR-DOR inv ag: mu-delta opioid heterodimer inverse agonism; 340,000 tested, 0.21% active; inhibition, % at 9.3 µM; cell-based MOR-DOR heterodimer luminescence; P35372+P41143; in the data active = inhibition above about 22%, passing the limit was not always enough;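 also: 0% = cells with DMSO and 100% = wells without cells with DMSO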
MOR-DOR ag: agonists of human mu-delta opioid receptor heterodimerization; P35372+P41143; cells, OPRM1-OPRD1 heterodimerization, luminescence; activation, % at 9.3 µM; 340,000 tested, 0.3% active; AID 504326;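 also: 0% = vehicle-treated cells and 100% = reference agonist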
HTR5A ag: activates human HTR5A in OPRM1-OPRD1 agonist counter-screen; AID 504692; 340,000 tested, 0.61% active; HTR5A agonist assay, luminescence, cell-based; activation, % at 9.3 µM; in the data active = activation mostly above about 9.5%, no sharp cut-off; inactive = mostly below about 7.6%;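 also: 0% = cells with vehicle only and 100% = reference agonist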
OPRM1-D1 ag cf: OPRM1-OPRD1 heterodimer agonism, confirmation; shares compounds with MOR-DOR ag; cells, MOR-DOR heterodimerization, luminescence complementation; activation, % at 9.3 µM; 830 tested, 45% active; AID 504904;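 also: 0% = vehicle-treated cells and 100% = reference agonist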
HTR5A ag counter: counter-screen for OPRM1-OPRD1 agonists: human HTR5A agonism; shares compounds with MOR-DOR ag; HTR5A agonist counterscreen, cell luminescence; activation, % at 9.3 µM; 830 tested, 8% active; AID 504905; in the data active = activation above about 17%;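 also: 0% = vehicle-treated cells and 100% = reference agonist response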
Numbers without * were called inactive; i = inactive; / = not tested or not shown. Rule as the data show it, unless noted: active = activation above about 18%; inactive = the rest.

SMILES	HTR5A inv ag	MOR-DOR inv ag	MOR-DOR ag	HTR5A ag	OPRM1-D1 ag cf	HTR5A ag counter
CCN(CCCNC(=O)C1CCCN(S(=O)(=O)CC)C1)c1cccc(C)c1 (stereo not drawn)	-19	-16	3	-3	/	/
COc1ccc(C2(CNC(=O)c3ccc(OC)c([N+](=O)[O-])c3)CCOCC2)cc1OC	9	8	-2	-4	/	/
COC(=O)c1cc2c(n1S(=O)(=O)c1ccc(C)cc1)C(=O)C(=O)c1[nH]cc(C(=O)OCc3ccccc3)c1-2	-19	-92	21*	5	73*	12
O=C(Cc1ccccc1)NCCc1c[nH]c2ccccc12	-2	10	-2	0	/	/
CN1CCC(CC(C(=O)N2CCCC2)(c2ccccc2)c2ccccc2)C1 (stereo not drawn)	1	-307	63*	0	4	-1
O=C(CCl)N(CCCNC(=O)C(F)(F)F)c1ccc([N+](=O)[O-])cc1	-8	-94	18*	-1	28*	29*
CCCC(NCC(O)COc1ccc(-c2ccccc2)cc1)c1ccccc1 (stereo not drawn)	16	-120	22*	11	13	8
CN(C)c1cccc(NC(=O)CCc2ccccc2)c1	-29	-67	16	5	/	/
COc1cccc(-c2nc(NCc3ccco3)c3ccccc3n2)c1O	-12	-128	26*	8	10	24*
O=C(Nc1cccc(Cl)c1)Nc1cc(S(=O)(=O)N2CCCCC2)ccc1Cl	-2	-13	2	1	/	/
NC1=NC(=O)C(c2ccccc2)C(=O)N1 (stereo not drawn)	-10	14	-3	3	/	/
COCCN(CCOC)C(=O)CSc1ccc(S(=O)(=O)N2CCN(C)CC2)cn1	5	-138	32*	-2	0	2
CN(C)c1ccc(/C=N/NC(=O)c2ccc(NC(=O)c3ccccc3)cc2)cc1	12	-93	19*	0	34*	20*
CC(=O)Nc1ccc(S(=O)(=O)N2CCC(C(=O)NCCC(=O)Nc3nccs3)CC2)cc1	-23	15	-3	3	/	/
Cc1ccccc1CCNC(=O)C1CCCN(c2cnccn2)C1 (stereo not drawn)	7	8	-2	-1	/	/
O=C(O)/C=C1\NC(=O)c2ccccc21	0	16	-4	5	/	/
O=C1C(Nc2ccc(O)cc2)=C/C(=N/S(=O)(=O)c2cccs2)c2ccccc21	25	-123	24*	5	0	0
CCOC(=O)C1(CC2CCCCO2)CCN(Cc2c(C)cc(C)cc2-n2cccn2)CC1 (stereo not drawn)	-29	i	199*	9	267*	2
CN(C)CCCN(C(=O)c1ccc(S(=O)(=O)N(C)Cc2ccccc2)cc1)c1nc2c(F)cccc2s1	3	-244	47*	0	108*	-3
O=C1NC(=Nc2ccccc2)S/C1=C\c1ccccc1	12	-122	24*	-2	0	6
S=C1NCCc2ccccc2C1c1ccccc1 (stereo not drawn)	5	13	-2	-5	/	/
CC(=O)Nc1ccc(CN2CCCC(C(=O)c3cccc(C(F)(F)F)c3)C2)cc1 (stereo not drawn)	14	-366	58*	1	56*	-2
Cc1ccc(-n2c([S-])c(C(=O)Nc3ccc(OC(F)F)cc3)[n+]3ccc(C(=O)NCCO)cc23)cc1C	20	-93	19*	-2	0	3
O=C(Nc1ccncc1)c1cc(S(=O)(=O)N2CCCC2)ccc1Cl	-29	11	-3	11	/	/
C=CC[C@@H](CC(=O)N(CCO)Cc1ccccc1)C(=O)N[C@@H](COC(=O)[C@@H](CC=C)CC(=O)OC(C)(C)C)Cc1c[nH]c2ccccc12	-54	-131	29*	9	2	-3
SMILES	HTR5A inv ag	MOR-DOR inv ag	MOR-DOR ag	HTR5A ag	OPRM1-D1 ag cf	HTR5A ag counter
Cc1oc(-c2cccc(F)c2)nc1CN(Cc1ccccc1)C[C@@H]1CCC(=O)N1	-17	-134	29*	2	11	3
CN(C)C(CNC(=O)c1ccc(C(F)(F)F)cc1)c1ccco1 (stereo not drawn)	-8	-209	51*	3	52*	1
COc1ccc(-c2nc(CN3CCC(C(=O)NCC4CCCO4)CC3)c(C)o2)cc1OC (stereo not drawn)	-9	-149	30*	2	23*	3
NS(=O)(=O)c1cc(C(=O)OCC(=O)Nc2ccc3c(c2)OCO3)ccc1Cl	1	8	-2	0	/	/
COc1ccc(C(CNC(=O)c2cc(SC)ccc2Cl)N(C)C)cc1 (stereo not drawn)	-18	i	104*	6	4	1
Cc1cnc(C(=O)NCC(c2ccccc2)c2ccccc2)cn1	6	19	-4	-2	/	/
CCCC(C)NNC(=O)c1cc2ccccc2[nH]1 (stereo not drawn)	-3	-7	1	-3	/	/
CC(C)N=C(NC#N)SCC(=O)NC(C)(C)C	-3	9	-2	7	/	/
CCOC(=O)CCCNC(=O)CN1C(=O)NC2(CCCCCC2)C1=O	5	-4	1	-1	/	/
O=S(=O)(N/N=C1/CCCc2ccccc21)c1ccc(Br)cc1	8	-35	6	3	/	/
COc1ccccc1NC(=O)c1sc2nc(C)cc(C)c2c1N	-9	-121	24*	4	108*	1
Clc1ccc2c(N/N=C/c3ccccc3Br)ccnc2c1	-13	-278	52*	8	53*	3
CCN(Cc1ccccc1)S(=O)(=O)c1ccc(C(=O)N(CCCN(C)C)c2nc3c(C)c(C)ccc3s2)cc1	-16	-172	31*	6	41*	1
Cc1cccc(CCN2C(Nc3ccccc3)=NC[C@@H]2CC(C)C)c1	9	-173	38*	9	0	-2
CN(C)C(CNC(=O)C1CCN(S(=O)(=O)c2cccc(C(F)(F)F)c2)CC1)c1ccccc1 (stereo not drawn)	0	-119	22*	0	140*	3
COC(=O)c1cc(NC(=O)Cc2coc3cc(OC)ccc23)cc(C(=O)OC)c1	0	-18	4	7	/	/
CCOC(=O)C1(CC2CCCCO2)CCN(Cc2ccccc2-c2ccco2)CC1 (stereo not drawn)	3	i	379*	3	10	4
CC(=O)Nc1c(Br)cc2c(c1Br)Cc1cc(Br)ccc1-2	3	-176	34*	-1	19*	6
Cc1cc(-c2nn(-c3ccccc3F)cc2CN2CCN(c3ccccn3)CC2)c(C)s1	3	-135	28*	-1	3	0
C#CC(=O)N(c1cc(OC)ccc1OC)C(C(=O)NC1CCCC1)c1cccs1 (stereo not drawn)	-27	-221	37*	15	18	20*
CCCCn1c(=N)n(CCOc2ccc(C)cc2)c2ccccc21	-3	-15	3	-6	/	/
CCOC(=O)C1(CCc2ccccc2)CCN(Cc2c(O)cccc2OC)CC1	6	i	292*	-2	-1	-8
